Over roughly 68,000 sequences, “fluorescence intensity (a.u.)” has its median near 9,100; the highest 2% begin near 16,000. The entries come from a sample that favours the highest values as a whole.
biological target: OsWRKY34 (Oryza sativa, UniProt Q0JBA9 1-250); assay: protein-binding microarray (RPBM); PBS, 2% BSA, 51.3 ng/ul salmon testes DNA, 50 uM zinc acetate, 200 nM TF, 25 C, 1 h; high values mean tight binding; conditions: protein: recombinant; tags: N-terminal polyhistidine and DsRed monomer fusion (pET32a); label: CyDye5-dUTP incorporated in the synthesized complementary strand; 3' TTTTT single-stranded linker to array surface; dsDNA, one strand shown
Sequence (Q0JBA9 entry or part of it): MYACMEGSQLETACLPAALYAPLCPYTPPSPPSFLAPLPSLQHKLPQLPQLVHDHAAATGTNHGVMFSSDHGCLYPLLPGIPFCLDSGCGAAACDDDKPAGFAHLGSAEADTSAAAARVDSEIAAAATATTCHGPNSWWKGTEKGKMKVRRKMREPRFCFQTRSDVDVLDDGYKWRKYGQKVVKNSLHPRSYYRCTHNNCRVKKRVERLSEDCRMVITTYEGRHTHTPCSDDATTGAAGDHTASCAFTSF
Procedure, shortened: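 Per-feature fluorescence intensity (arbitrary units), read on an Axon 4000B scanner, is the binding signal. Transcription factors carrying an N-terminal polyhistidine tag and DsRed fusion were expressed in E. coli BL21-CodonPlus and purified on Ni–NTA. A custom Agilent array, made double-stranded by primer extension with Cy5-dUTP and blocked with 2% BSA, was incubated with 200 nM protein in PBS, 2% BSA, salmon testes DNA and 50 µM zinc acetate at 25 °C for 1 h and then washed.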

Row | Sequence | binding signal
1 | TTCTTGATCTTTCTGGTTTCTACTGGTTGATTGTACACTTCGGAGTCACCTAGTGCAG | 8500 fluorescence intensity (a.u.)
2 | GCAGTCGGTTCGCGTTTGTTTTTTTTCTTTCTTTCTTTTTCGGAGTCACCTAGTGCAG | 18400 fluorescence intensity (a.u.)
3 | GGGCAAGGGGAGCGGATGGGCGGGGAGGAGGCAGGCTGCGCGGAGTCACCTAGTGCAG | 11600 fluorescence intensity (a.u.)
4 | TCCTCTCTCTCTCTCTCTCTCTCTCCTCCTTTGGAGTTGTCGGAGTCACCTAGTGCAG | 10500 fluorescence intensity (a.u.)
5 | GCTAGACTATCATCAGCAAGCTAGCAATTAAAGGCCTTGTCGGAGTCACCTAGTGCAG | 64200 fluorescence intensity (a.u.)
6 | CTCTTGGCGATTTGCGGAAGTTGTTGTTGTCCCCTTGCTCCGGAGTCACCTAGTGCAG | 8060 fluorescence intensity (a.u.)
7 | CGTCGTGGCGGGTTCATCGGGAGGGGATTATTGATTTAGTCGGAGTCACCTAGTGCAG | 21100 fluorescence intensity (a.u.)
8 | AGGTCTTTTTCACGTCGCAACCATGGCTTCAAATTTTGCTCGGAGTCACCTAGTGCAG | 11900 fluorescence intensity (a.u.)
9 | ACTCCCTCCGTTTCACAATGTAAGTCATTCTAGCATTTCCCGGAGTCACCTAGTGCAG | 9500 fluorescence intensity (a.u.)
10 | GGCGGCGGCGGCGGCGGCGGGGAGGAGGTGAAGGTGGAGGCGGAGTCACCTAGTGCAG | 14100 fluorescence intensity (a.u.)
11 | CTCAACCTCTCGGTCGTCGGCCTCGTCCTCCGGGCCGGCACGGAGTCACCTAGTGCAG | 12000 fluorescence intensity (a.u.)
12 | GCACACGCTTCATGTTGACATTTTATCGAATCGTGTTCTGCGGAGTCACCTAGTGCAG | 8350 fluorescence intensity (a.u.)
13 | GCGGGGCGGTGACAACGACGGCGGTGCGGGGCGGTGGTGACGGAGTCACCTAGTGCAG | 10300 fluorescence intensity (a.u.)
14 | TTCTTAACATGTTCGCATATGAAAATAGACTTATTTTTTACGGAGTCACCTAGTGCAG | 8130 fluorescence intensity (a.u.)
15 | TTGGGGTTCGTGGGGTCGAGAGGAAGGTGCGTGATCATACCGGAGTCACCTAGTGCAG | 11500 fluorescence intensity (a.u.)
16 | CCTCGAGCTGTGCACGGCTGGTTCGTCTCGCGCCGCTTATCGGAGTCACCTAGTGCAG | 10900 fluorescence intensity (a.u.)
17 | TTGTACTACTATTTCTTCATGTTACATAATTCTCCTTGTTCGGAGTCACCTAGTGCAG | 8540 fluorescence intensity (a.u.)
18 | GTCTGTGAATGTTTTATTTGCCTTGTCTGAACTATCTTTACGGAGTCACCTAGTGCAG | 11400 fluorescence intensity (a.u.)
19 | CTCTCCTCTCCGGTCATCTCATATATACGTATCTATATCGCGGAGTCACCTAGTGCAG | 8520 fluorescence intensity (a.u.)
20 | TGAGCCTTGCTCGTCGGCGGCGAGGTGGGGTGGGGCGGGGCGGAGTCACCTAGTGCAG | 20800 fluorescence intensity (a.u.)
21 | TTTAAGTTTGTTTGGTTGTGGGTTATAGGCTCTATTTCAACGGAGTCACCTAGTGCAG | 12000 fluorescence intensity (a.u.)
22 | GGATGGGCATGGAGGAGGTGCAGTGAGTGGAGCTGGAGGACGGAGTCACCTAGTGCAG | 8730 fluorescence intensity (a.u.)
23 | TTGGGGTCGAGATATCCGGTTTTGTGGTTTAGGGTCATGTCGGAGTCACCTAGTGCAG | 9090 fluorescence intensity (a.u.)

Row | Sequence | binding signal
24 | TGTGCGCGTGTTGTTTTTTTGGCTTCTTTTTCGCTTGCCACGGAGTCACCTAGTGCAG | 11400 fluorescence intensity (a.u.)
25 | AAGGGTGTATTTATTGGTGCAATAGCGTTTTTGTTTGACCCGGAGTCACCTAGTGCAG | 8690 fluorescence intensity (a.u.)
26 | TTCTTTTGTTGTGTGGGTGTATGTTTTGGTTATGTGCATTCGGAGTCACCTAGTGCAG | 8810 fluorescence intensity (a.u.)
27 | TTTTGGTTTTATGAGGCGGTGGATGGATACTTGTTACACTCGGAGTCACCTAGTGCAG | 10300 fluorescence intensity (a.u.)
28 | TAAGATAAACGGTCAAACATTTGCTAAAAAGTCAACGGTGCGGAGTCACCTAGTGCAG | 17300 fluorescence intensity (a.u.)
29 | GCGGCGGTGGGGATGGGGATAGGGCGGCGGCGGCGGATGGCGGAGTCACCTAGTGCAG | 13600 fluorescence intensity (a.u.)
30 | TGACGCCGTTGACTTTTTTAAACATGTTTGATCGTTCGTCCGGAGTCACCTAGTGCAG | 35900 fluorescence intensity (a.u.)
31 | ACCTTTTTAAATATTTGACACTGTCGACTTTTTAGCACATCGGAGTCACCTAGTGCAG | 9730 fluorescence intensity (a.u.)
32 | CTTTTTTAAACATGTTTGACCGTTCGTCTTATTTAAAAAACGGAGTCACCTAGTGCAG | 9350 fluorescence intensity (a.u.)
33 | TTATTTTTCGTTCCTTCTTTTTTTCTCTCTCACTTTTCTCCGGAGTCACCTAGTGCAG | 11300 fluorescence intensity (a.u.)
34 | GCGATCTTCGCGGCTTCACCATCATACCTGCAACTGCAACCGGAGTCACCTAGTGCAG | 8220 fluorescence intensity (a.u.)
35 | GATCTCTTGCAGCTGCGCATCTGTGCATGCATCCACACTACGGAGTCACCTAGTGCAG | 9260 fluorescence intensity (a.u.)
36 | CCTTTCCTAAGTCTCTGTTTTAACATCTCTATTGGGGCATCGGAGTCACCTAGTGCAG | 8940 fluorescence intensity (a.u.)
37 | ATCCCCGTGTTCTCCCCACACAAACCTTCGCGCCGCCCATCGGAGTCACCTAGTGCAG | 9540 fluorescence intensity (a.u.)
38 | ATATTGGTGGGCGCGGATTTTAATAGGTGGGCGGTGGATTCGGAGTCACCTAGTGCAG | 8430 fluorescence intensity (a.u.)
39 | AACTTCAGTCCTTTTCCATCACATCAACCTGTCATATACACGGAGTCACCTAGTGCAG | 8220 fluorescence intensity (a.u.)
40 | TCTGCTTCTTCATCCTCGTGCTCTGCTTCTCTCTTCTTCCCGGAGTCACCTAGTGCAG | 8980 fluorescence intensity (a.u.)
41 | ACGACGAGGTCGCTTTTTTCTTGTTGGGCTGGGCTGGGATCGGAGTCACCTAGTGCAG | 21800 fluorescence intensity (a.u.)
42 | CTAAATTGTATTTCTATATGGACTTTGCTTTTTCTTTTTCCGGAGTCACCTAGTGCAG | 10900 fluorescence intensity (a.u.)
43 | CAATGTATTCAGGTACGCCGATTATTTGGTTGGTAGTAGTCGGAGTCACCTAGTGCAG | 11500 fluorescence intensity (a.u.)
44 | GCTAGATTGGATAAGGAGGGGAGGAGGGTGGAGGGGAGGGCGGAGTCACCTAGTGCAG | 22700 fluorescence intensity (a.u.)
45 | AGTAGGAGGGTGGGTATTTGCAACAAAATGACTTATGAGGCGGAGTCACCTAGTGCAG | 12800 fluorescence intensity (a.u.)

— article PMC7819943, “Rice protein-binding microarrays: a tool to detect cis-acting elements near promoter regions in rice”
